In PubChem BioAssay (NCATS):
Records with an inconclusive call do not appear. Active and inactive are the calls of the source. Unless noted, calls come from the whole dose curve; as a rule, active = well fitted curve in the direction sought with a large enough effect; inconclusive = small, poorly fitted or top-dose-only effect, or another doubt; inactive = no such curve, though single readings can be large; an effect the other way counts as inactive or inconclusive.

Key:
[1] = qHTS to identify inhibitors of the type 1 interferon - major histocompatibility complex class I in skeletal muscle: primary screen against the NCATS Pharmaceutical Collection (AID 1347407);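 note: luminescence of HiBiT knocked into endogenous HLA-B as interferon-induced MHC class I level; % is set by controls: 0 for no effect and ±100 for the full control effect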
Procedure, shortened: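 Immortalized human myoblasts (C25cl48) with HiBiT knocked into endogenous HLA-B*08:01 were stimulated with 4.0 ng/ml IFN-beta and treated with compounds ([…] top 46 uM) for 24 hrs at 37 C. HiBiT lytic luminescence read.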

[2] = target: Protein phosphatase 1D (Homo sapiens) (UniProt O15297); experiment: RapidFire Mass Spectrometry qHTS Assay for Modulators of WT P53-Induced Phosphatase 1 (WIP1) (AID 1347424);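 note: amount of dephosphorylated VEPPL-S-QETFS peptide product formed by WIP1; series mostly up to about 63 µM; plate controls were DMSO wells for no effect and GSK830371 inhibitor control at 10 µM for full effect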
Sequence of Protein phosphatase 1D (Homo sapiens) (O15297 whole entry, looked up): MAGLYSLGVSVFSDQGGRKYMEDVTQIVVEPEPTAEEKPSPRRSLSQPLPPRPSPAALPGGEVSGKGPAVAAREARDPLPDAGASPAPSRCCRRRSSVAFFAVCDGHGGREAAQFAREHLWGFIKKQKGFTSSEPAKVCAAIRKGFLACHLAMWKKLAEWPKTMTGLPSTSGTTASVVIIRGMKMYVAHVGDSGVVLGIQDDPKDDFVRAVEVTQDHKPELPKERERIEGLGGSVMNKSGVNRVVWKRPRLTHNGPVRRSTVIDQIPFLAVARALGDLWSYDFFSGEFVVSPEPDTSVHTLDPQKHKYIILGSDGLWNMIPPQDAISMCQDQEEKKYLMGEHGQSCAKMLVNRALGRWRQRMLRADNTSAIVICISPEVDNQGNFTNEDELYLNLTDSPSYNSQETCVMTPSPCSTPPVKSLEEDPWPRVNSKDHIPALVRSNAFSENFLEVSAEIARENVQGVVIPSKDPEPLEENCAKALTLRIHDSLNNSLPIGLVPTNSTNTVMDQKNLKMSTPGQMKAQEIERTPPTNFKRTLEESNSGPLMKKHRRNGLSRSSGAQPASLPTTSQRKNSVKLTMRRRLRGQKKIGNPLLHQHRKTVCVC
Procedure, shortened: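 WIP1 (10 nM final) was preincubated 1 h at room temperature with compounds in Tris-HCl pH 7.5, 30 mM MgCl2, TCEP, EGTA, BSA; 2 uM VEPPL-pS-QETFS phosphopeptide was added for 5 min, quenched with formic acid, and dephosphorylated product quantified by RapidFire MS.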

[3] = target: Protein phosphatase 1D (Homo sapiens) (UniProt O15297); experiment: Rhodamine-PBP qHTS Assay for Modulators of WT P53-Induced Phosphatase 1 (WIP1) (AID 1347425); note: % of control where 0% means no effect
Procedure, shortened: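 Steps: enzyme with Rh-PBP sensor and compounds, room-temperature incubation of 1 hr, baseline read, addition of VEPPL-pS-QETFS (10 uM final), kinetic fluorescence reads at 525/598 nm. Activity equals final minus baseline signal.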

[4] = Primary qHTS for inhibitors of La Crosse Virus (LACV) - induced cell death in SH-SY5Y cells (AID 1508616);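 note: top concentration of the series differs between compounds; 0% = infected DMSO wells and 100% = uninfected DMSO wells; higher means more rescue of cells from virus-induced death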
Procedure, shortened: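 Protection against LACV-induced cell death is scored in SH-SY5Y cells exposed to compounds and virus (0.01 MOI) for 6 days. Data normalized to virus-infected DMSO wells and virus-free DMSO wells.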

[5] = target: Calcium and integrin-binding protein 1 (Homo sapiens) (UniProt Q99828); experiment: Primary qHTS for Identification of Calcium Integrin Binding Protein 1 (CIB1) Competitor (AID 1508620);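 note: GST tagged CIB1 binding a fluorescein labelled alphaIIb integrin peptide tracer; top concentration of the series differs between compounds; % is set by controls: 0 for no effect and ±100 for the full control effect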
Sequence of Calcium and integrin-binding protein 1 (Homo sapiens) (Q99828 whole entry, looked up): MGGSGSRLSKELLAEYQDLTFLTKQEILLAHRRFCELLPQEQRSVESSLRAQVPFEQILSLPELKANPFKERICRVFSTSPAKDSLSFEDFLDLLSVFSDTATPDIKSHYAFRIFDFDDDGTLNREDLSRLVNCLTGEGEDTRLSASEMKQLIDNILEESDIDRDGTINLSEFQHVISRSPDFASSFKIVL
Procedure, shortened: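 Fluorescence polarization competition: CIB1-GST (1 uM final) preincubated with compound 15 min at room temperature, then FITC-labeled alphaIIb peptide (100 nM final) added for another 15 min. Polarization read at Ex 480/Em 540.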

[6] = A High-Content qHTS Against Drug Library for the Identification of Small Molecules that Inhibit DYT1 Early Onset Primary Dystonia-Associated Cell Pathology (AID 1645839; calls by dose curve; note: series mostly up to about 46 µM)
Procedure, shortened: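 Readout: %pathology, the punctate EGFP-TorsinA distribution from imaging, as the primary channel and cell count as the toxicity counterscreen. HEK293 Flp-In cells expressing delE TorsinA were induced with tetracycline and treated with compound for 48 h.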

[7] = Primary qHTS for small molecule stabilizers of the endoplasmic reticulum resident proteome: Secreted ER Calcium Modulated Protein (SERCaMP) assay (AID 1508630); note: % is set by controls: 0 for no effect and ±100 for the full control effect
Procedure, shortened: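 GLuc-SERCaMP-expressing SH-SY5Y cells, pretreated 16 h with compound, are challenged with thapsigargin to empty ER calcium stores; after 4 h, coelenterazine is added directly to the medium and luminescence is imaged.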

[8] = Counterscreen qHTS for small molecule stabilizers of the endoplasmic reticulum resident proteome: GLuc-NoTag assay (AID 1508627);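 note: SH-SY5Y cells given compound then 100 nM thapsigargin to empty ER calcium; series mostly up to about 76 µM; 0% = thapsigargin alone and -100% = DMSO vehicle control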
Procedure, shortened: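 SH-SY5Y cells stably expressing constitutively secreted GLuc (no SERCaMP tag) were pre-incubated 5 h, treated with compound for 19 h, then 100 nM thapsigargin for 4 h at 37C; medium GLuc read by coelenterazine luminescence.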

[9] = Confirmatory qHTS for small molecule stabilizers of the endoplasmic reticulum resident proteome: Secreted ER Calcium Modulated Protein (SERCaMP) assay (AID 1508628); note: series mostly up to about 76 µM; % is set by controls: 0 for no effect and ±100 for the full control effect; nearly all actives have a fitted effect of over 40% in size
Procedure, shortened: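 SH-SY5Y cells stably expressing GLuc-SERCaMP, treated 16 h with compound (primary 1.53, 7.67, 38.3 uM; confirmation 11 concentrations, up to 76.6 uM), then 100 nM thapsigargin for 4 h. Secreted Gaussia luciferase in medium read by coelenterazine luminescence.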

[10] = Cell Viability qHTS for small molecule stabilizers of the endoplasmic reticulum resident proteome (AID 1508629); settings: cell viability counter-screen, 100 nM thapsigargin for final 4 h;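 note: human SH-SY5Y neuroblastoma cells carrying the GLuc-SERCaMP reporter; compound exposure about 46 h in total before the viability read; % is set by controls: 0 for no effect and ±100 for the full control effect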

O=C1OC(OC(=O)c2cccnc2Nc2cccc(C(F)(F)F)c2)c2ccccc21 (stereo not drawn)
inactive: Potency [1] | outcome [2] | outcome [3] | outcome [4] | outcome [5] | Potency [6]

C[C@]12CC[C@@H]3c4ccc(O)cc4CC[C@H]3[C@@H]1CC[C@@H]2OC(=O)CCC1CCCC1
inactive: Potency [1] | outcome [2] | outcome [3] | outcome [5] | Potency [7]

NCCNCCNCCN
inactive: Potency [1] | outcome [2] | outcome [3] | outcome [4] | Potency [6]

CC1=C(C/C=C(\C)CCC[C@H](C)CCC[C@H](C)CCCC(C)C)C(=O)c2ccccc2C1=O
inactive: Potency [1] | outcome [2] | outcome [3] | outcome [4] | outcome [5] | Potency [6]

O=Cc1ccccc1C=O
inactive: Potency [1] | outcome [2] | outcome [3] | outcome [4] | outcome [5] | Potency [6]

CC1(C)CO[C@@H](CC(=O)O)CN1
inactive: Potency [1] | outcome [2] | outcome [3] | outcome [4] | outcome [5] | Potency [6]

Oc1cccc(O)c1
inactive: Potency [1] | outcome [2] | outcome [3] | outcome [4] | Potency [7] | Potency [6]

O=C(O)c1ccccn1
inactive: Potency [1] | outcome [2] | outcome [3] | outcome [4] | Potency [7] | Potency [6]

C[C@H](N)[C@H](O)c1cccc(O)c1
inactive: Potency [1] | outcome [2] | outcome [3] | outcome [5] | Potency [7] | Potency [6]

CC(C)(C)C(=O)C(Oc1ccc(Cl)cc1)n1ccnc1 (stereo not drawn)
inactive: Potency [1] | outcome [2] | outcome [3] | outcome [4] | outcome [5] | Potency [7] | Potency [6]

CC1(C)Oc2ccc(C#N)cc2[C@@H](N2CCCC2=O)[C@@H]1O
inactive: Potency [1] | outcome [2] | outcome [3] | outcome [4] | outcome [5] | Potency [7] | Potency [6]

O=C(O)CN1C(=O)c2cccc3cccc(c23)C1=O
inactive: Potency [1] | outcome [2] | outcome [3] | outcome [4] | outcome [5] | Potency [7] | Potency [6]

N[C@H]1C(O)O[C@H](CO)[C@@H](O)[C@@H]1O (stereo partly drawn)
inactive: Potency [1] | outcome [2] | outcome [3] | outcome [5] | Potency [7] | Potency [6]

CC[C@@]1(c2ccccc2)NC(=O)N(C)C1=O
inactive: Potency [1] | outcome [2] | outcome [3] | outcome [5]

CCC(=O)Nc1ccc(O)cc1
inactive: Potency [1] | outcome [2] | outcome [3] | outcome [4] | outcome [5] | Potency [6]

C[C@@H](O)[C@H](N)C(=O)O
inactive: Potency [1] | outcome [2] | outcome [3] | outcome [4] | Potency [6]

O=C1O[C@H](CO)[C@@H](O)[C@H](O)[C@H]1O
inactive: Potency [1] | outcome [2] | outcome [3] | outcome [4] | Potency [7] | Potency [6]

COC(=O)[C@H]1[C@H]2C[C@@H]3c4[nH]c5cc(OC)ccc5c4CCN3C[C@H]2C[C@@H](OC(=O)COc2ccc(OC)cc2)[C@@H]1OC
inactive: Potency [1] | outcome [2] | outcome [3] | outcome [4] | outcome [5] | Potency [7] | Potency [6]

CCOC(=O)c1ccc(O)cc1
inactive: Potency [1] | outcome [2] | outcome [3] | outcome [4] | outcome [5] | Potency [7] | Potency [6]

OCC(O)CN1CCN(c2ccccc2)CC1 (stereo not drawn)
inactive: Potency [1] | outcome [2] | outcome [3] | outcome [4] | outcome [5] | Potency [7] | Potency [6]

[O-][n+]1cccc(CO)c1
inactive: Potency [1] | outcome [2] | outcome [3] | outcome [4] | outcome [5] | Potency [7] | Potency [6]

NCCNCCNCCNCCN
inactive: activity change, negative = inhibition [1] 0.364% [at 9.18 µM] | activity change, negative = inhibition [2] -9.15% [at 12.6 µM] | activity change, negative = inhibition [3] 12% [at 11.5 µM] | activity change [4] -4.84% [at 0.858 µM] | outcome [5] | activity change, negative = inhibition [7] -1.31% [at 7.35 µM] | % pathology change, negative = correction [6] 14.9% [at 9.22 µM]

Nc1ccc(S(=O)(=O)NC(=O)c2ccccc2)cc1
inactive: Potency [1] | outcome [2] | outcome [3] | outcome [4] | outcome [5] | Potency [7] | Potency [6]

NC(=O)NC(=O)Cc1ccccc1
inactive: Potency [1] | outcome [2] | outcome [3] | outcome [4] | outcome [5] | Potency [7] | Potency [6]

CC(COc1ccccc1)NC(C)C(O)c1ccc(O)cc1 (stereo not drawn)
inactive: Potency [1] | outcome [2] | outcome [4] | outcome [5] | Potency [7]

C[C@@H]1C[C@H]2[C@@H]3C[C@H](F)C4=CC(=O)C=C[C@]4(C)[C@@]3(F)[C@@H](O)C[C@]2(C)[C@@]1(O)C(=O)CO
inactive: Potency [1] | outcome [2] | outcome [4] | outcome [5] | Potency [7]

CCOc1nc2cccc(C(=O)O)c2n1Cc1ccc(-c2ccccc2-c2nn[nH]n2)cc1
inactive: Potency [1] | outcome [2] | outcome [4] | outcome [5] | Potency [7]

O=C1c2c(O)cccc2Cc2cccc(O)c21
inactive: Potency [1] | outcome [2] | outcome [3] | outcome [5] | Potency [6]

Cc1cccc(Nc2cc(Cl)nc(SCC(=O)O)n2)c1C
inactive: Potency [1] | outcome [2] | outcome [3] | outcome [5] | Potency [7] | Potency [6]

CC(C)(C)C(=O)NCCCC(=O)O
inactive: Potency [1] | outcome [2] | outcome [4] | outcome [5] | Potency [6]

Cc1cc2nc3c(=O)[nH]c(=O)nc-3n(C[C@H](O)[C@H](O)[C@H](O)CO)c2cc1C
inactive: Potency [1] | outcome [2] | outcome [4] | Potency [8] | Potency [9] | max response [10] 11.4% | Potency [6]

COc1ccc2cc1Oc1cc3c(cc1OC)CC[N+](C)(C)[C@H]3Cc1ccc(cc1)Oc1c(OC)c(OC)cc3c1[C@@H](C2)[N+](C)(C)CC3
inactive: Potency [1] | outcome [2] | outcome [3] | outcome [5] | Potency [6]

CCCCOc1cc(C(=O)OCCN(CC)CC)ccc1N
inactive: Potency [1] | outcome [2] | outcome [3] | outcome [5] | Potency [7] | Potency [6]
